Only a selection was taken, and the strongest signals are over-represented in it overall.

1 molecule from the supplement of paper PMC8728848 can be followed below.

Common to all, as to assay: glycan array binding signal (z-score within array); higher = stronger binding
Common to all, as to conditions: glycan notation: IUPAC condensed, linker removed

In assay [1] the target is Gal6S(b1-3)GlcNAc6S. In outline: (§1)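 Negative Z-scores can be read as non-binding. The Z-score is calculated within each array and then averaged across arrays of one protein sequence at different concentrations or buffers and across linkers. Arrays, 3228 in all, were curated from the Consortium for Functional Glycomics database and kept only where the protein sequence was available.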

For assay [2], the target named is GalNAc4S6S(b1-4)GlcNAc. In outline: as §1
The target of assay [3] is Glc(a1-4)Glc. The essentials:
as §1

In assay [4] the target is GlcA3S(b1-3)Gal(b1-4)GlcNAc(b1-3)Gal(b1-4)Glc. In outline: as §1
In assay [5] the target is GlcNAc(a1-4)Gal(b1-3)GlcNAc. In outline:
as §1

Assay [6] deals with GlcNAc(b1-2)Man(a1-3)[GlcNAc(b1-2)Man(a1-6)]Man(b1-4)GlcNAc(b1-4)GlcNAc. The essentials:
as §1

For assay [7], the target named is Man(a1-3)[Man(a1-6)]Man. In outline:
as §1

Assay [8] concerns the target Man(a1-6)Man. In outline:
as §1

For assay [9], the target named is Neu5Ac(a2-3)Gal(b1-3)GalNAc6S. The essentials: as §1
Assay [10] deals with Neu5Ac(a2-3)Gal(b1-4)GlcNAc(b1-2)[Neu5Ac(a2-3)Gal(b1-4)GlcNAc(b1-4)]Man(a1-3)[GlcNAc(b1-4)][Neu5Ac(a2-3)Gal(b1-4)GlcNAc(b1-2)[Neu5Ac(a2-3)Gal(b1-4)GlcNAc(b1-6)]Man(a1-6)]Man(b1-4)GlcNAc(b1-4)GlcNAc. In outline:
as §1

Assay [11] has as its target Neu5Ac(a2-3)Gal(b1-4)GlcNAc(b1-3)Gal(b1-4)GlcNAc(b1-2)Man(a1-3)[Neu5Ac(a2-3)Gal(b1-4)GlcNAc(b1-3)Gal(b1-4)GlcNAc(b1-2)Man(a1-6)]Man(b1-4)GlcNAc(b1-4)GlcNAc. The essentials:
as §1

In assay [12] the target is Neu5Ac(a2-3)Gal(b1-4)GlcNAc(b1-3)Gal(b1-4)GlcNAc(b1-3)GalNAc. In outline: as §1
In assay [13] the target is Neu5Ac(a2-3)Gal(b1-4)[Fuc(a1-3)]GlcNAc(b1-3)GalNAc. The essentials: as §1
Assay [14] addresses Neu5Ac(a2-3)Gal6S(b1-4)[Fuc(a1-3)]GlcNAc. In outline:
as §1

The target of assay [15] is Neu5Ac(a2-3)[GalNAc(b1-4)]Gal(b1-4)Glc. The essentials: as §1
Assay [16] has as its target Neu5Ac(a2-6)Gal(b1-3)GlcNAc(b1-3)[Gal(b1-4)GlcNAc(b1-6)]Gal(b1-4)Glc. The essentials:
as §1

In assay [17] the target is Neu5Ac(a2-6)Gal(b1-4)GlcNAc(b1-3)Gal(b1-4)GlcNAc(b1-3)GalNAc. The essentials:
as §1

Assay [18] has as its target Neu5Ac(a2-6)Gal(b1-4)GlcNAc6S. The essentials: as §1
Assay [19] has as its target Neu5Ac(a2-8)Neu5Ac(a2-3)[Gal(b1-3)GalNAc(b1-4)]Gal(b1-4)Glc. In outline:
as §1

The target of assay [20] is Neu5Gc(b2-6)Gal(b1-4)GlcNAc. The essentials:
as §1

B1: TAL6-4LysM (Trichoderma atroviride) (protein)
chain: AADSIPSISPTGIITPTPTQSGMVSNCNKFYDVHSNDGCSAIASSQHVDLSSLYKWNPAIKTDCSGLQASVYVCIGILTTSMSTTSKLPTTTSKPSTTSKPPTGITTPTPTQSGMVKNCNKFYDVHSGDGCSAIASSQKVNLSSFYLWNPAVKTDCSGLQASVFVCIGTLTTSMSTTTSKLPTTTSKPSTTSKPPTGIITPTPTQNGMVKNCNKFYDVHSGDGCSAIASSQKVNLSSFYLWNPAVKTDCSGLQASVFVCVGTATTTTAAGITTPTPTQSGMVSGCNKFYDVHAGDGCSAIASSQKIALSSLYKWNPAVKTDCSGLQASVYICIGVGNAAAARVTGALEQKLISEEDLNSAVDHHHHHH
Turning to B1, the “glycan array binding signal (z-score)” value in assay [1] was 0.018; in [2], 1.16; in [3] it was -0.584; in [4], 1.02; in assay [5], -0.119; in assay [6], 2.79. The “glycan array binding signal (z-score)” value in assay [7] was 3.24; in assay [8], -1.37; in assay [9], 0.743; in [10] it was -1.17; in assay [11], 2.52; in [12], -0.304. The “glycan array binding signal (z-score)” value was -0.18 in assay [13]; -1.06 in assay [14]; -1.03 in [15]; 0.176 in assay [16]; 3.9 in assay [17]; 1.36 in [18]. Besides, the “glycan array binding signal (z-score)” value was -0.586 in assay [19] and -0.286 in [20].
